Measurements: PMC7826789 (International Journal of Molecular Sciences, 2021)

Legend:
Conditions in all cases: Compound Concentration (nM):1000
[1] = test system: EGFR(G719S)
[2] = test system: EGFR(L747-E749del, A750P)
[3] = test system: EGFR(L747-S752del, P753S)
[4] = test system: EGFR(L747-T751del,Sins)
[5] = test system: EGFR(L858R)
[6] = test system: EGFR(L858R,T790M)
[7] = test system: EGFR(L861Q)
[8] = test system: EGFR(S752-I759del)
[9] = test system: EGFR(T790M)
[10] = test system: EGFR
[11] = test system: EIF2AK1
[12] = test system: EPHA1
[13] = test system: EPHA2
[14] = test system: EPHA3
[15] = test system: EPHA4
[16] = test system: EPHA5
[17] = test system: EPHA6
[18] = test system: EPHA7
[19] = test system: EPHA8
[20] = test system: EPHB1
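Further: KINOMEscan scanMAX binding as percent activity remaining versus control; lower means stronger binding.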

Row | Structure (SMILES) | Percent Control [1] [%] | Percent Control [2] [%] | Percent Control [3] [%] | Percent Control [4] [%] | Percent Control [5] [%] | Percent Control [6] [%] | Percent Control [7] [%] | Percent Control [8] [%] | Percent Control [9] [%] | Percent Control [10] [%] | Percent Control [11] [%] | Percent Control [12] [%] | Percent Control [13] [%] | Percent Control [14] [%] | Percent Control [15] [%] | Percent Control [16] [%] | Percent Control [17] [%] | Percent Control [18] [%] | Percent Control [19] [%] | Percent Control [20] [%]
1 | Cl.O=C(Nc1ccc(Oc2ccc3[nH]c(NC(=O)c4ccco4)nc3c2)cc1)Nc1cc(C(F)(F)F)ccc1F [GW683134A] | 92 | 69 | 78 | 100 | 91 | 100 | 89 | 97 | 84 | 92 | 100 | 20 | 15 | 58 | 14 | 53 | 35 | 17 | 1.1 | 39
2 | Cl.O=C(O[C@H]1CN[C@H](C#Cc2cc3ncnc(Nc4ccc5c(cnn5Cc5ccccc5)c4)c3s2)C1)N1CCOCC1 [GSK200398A] | 2 | 66 | 20 | 24 | 9.2 | 87 | 0.3 | 3.1 | 44 | 25 | 100 | 87 | 96 | 94 | 96 | 100 | 95 | 100 | 100 | 100
3 | COc1cc(C)c(N(C)C(=O)CN(C)C)cc1Nc1nc(Nc2cccc(F)c2C(N)=O)c2cc[nH]c2n1 [GSK2219385] | 75 | 98 | 100 | 100 | 89 | 100 | 82 | 100 | 56 | 87 | 100 | 93 | 86 | 100 | 95 | 100 | 100 | 100 | 94 | 99
4 | Nc1ncnc2occ(-c3ccc(NC(=O)Nc4cc(C(F)(F)F)ccc4F)cc3)c12 [GW770249X] | 87 | 88 | 93 | 100 | 100 | 96 | 79 | 89 | 80 | 100 | 100 | 40 | 13 | 19 | 5.4 | 15 | 29 | 6 | 1.1 | 14
5 | C[C@@H](Oc1cc(-n2cnc3ccc(OC4CCN(C)CC4)cc32)sc1C(N)=O)c1ccccc1Cl [GSK579289A] | 59 | 58 | 100 | 100 | 79 | 85 | 64 | 66 | 62 | 75 | 62 | 69 | 100 | 81 | 97 | 100 | 96 | 89 | 81 | 82
6 | COc1cc(/C=N/Nc2ncnc3[nH]ncc23)ccc1O [GW578748X] | 62 | 78 | 100 | 78 | 90 | 72 | 64 | 86 | 48 | 75 | 100 | 92 | 96 | 58 | 74 | 90 | 100 | 100 | 100 | 100
7 | COc1cc2ncn(-c3cc(O[C@H](C)c4ccccc4Cl)c(C(N)=O)s3)c2cc1OC [GSK237701A] | 69 | 100 | 86 | 87 | 100 | 79 | 97 | 100 | 75 | 100 | 92 | 100 | 100 | 100 | 72 | 100 | 83 | 88 | 89 | 81
8 | COc1cccc(-n2ncc3c(N/N=C/c4ccncc4)ncnc32)c1 [GW784752X] | 59 | 96 | 81 | 100 | 75 | 96 | 77 | 87 | 100 | 75 | 100 | 87 | 100 | 100 | 98 | 100 | 100 | 100 | 100 | 100
9 | CN1CCN(C(=O)c2ccc(NC(=O)Nc3ccc(N(C)c4ccnc(Nc5ccc(CS(C)(=O)=O)cc5)n4)cc3)cc2)CC1.Cl [GW830263A] | 100 | 99 | 78 | 100 | 92 | 55 | 92 | 100 | 54 | 100 | 100 | 56 | 85 | 79 | 85 | 99 | 76 | 92 | 89 | 87
10 | CC(C)COC(=O)c1ccc2c(c1)/C(=C/Nc1ccc(S(N)(=O)=O)cc1)C(=O)N2 [GW416981X] | 32 | 62 | 48 | 60 | 15 | 100 | 8.8 | 100 | 95 | 13 | 100 | 100 | 100 | 100 | 94 | 100 | 100 | 100 | 100 | 100
11 | COC(=O)Nc1nc2ccc(Oc3ccc(NC(=O)Nc4cc(C(F)(F)F)ccc4F)cc3)cc2s1.Cl [GW693917A] | 83 | 86 | 95 | 100 | 78 | 95 | 100 | 100 | 68 | 90 | 100 | 19 | 14 | 9.9 | 12 | 52 | 11 | 16 | 0.5 | 31
12 | Cc1cc(O)cc(C)c1/C=C/c1cncc(C(N)=O)c1 [GW435821X] | 67 | 68 | 87 | 100 | 80 | 100 | 71 | 78 | 94 | 78 | 100 | 47 | 62 | 63 | 51 | 88 | 100 | 100 | 28 | 82
13 | NS(=O)(=O)c1ccc(N/N=C2\C(=O)Nc3ccc(-c4cnco4)cc32)cc1 [GW276655] | 76 | 100 | 100 | 89 | 72 | 66 | 79 | 70 | 66 | 87 | 58 | 79 | 100 | 85 | 88 | 89 | 87 | 100 | 94 | 96
14 | CCc1ccc(Oc2nccc(-c3c(-c4ccc(F)cc4)ncn3C3CCNCC3)n2)cc1 [SB-242719] | 61 | 48 | 91 | 71 | 49 | 73 | 58 | 85 | 52 | 48 | 100 | 94 | 95 | 95 | 95 | 100 | 90 | 100 | 97 | 100
15 | COc1cc(N2CCN(C(C)C)CC2)ccc1Nc1nc(Nc2ccc(F)cc2C(=O)NC[C@@H](O)CO)c2cc[nH]c2n1 [GSK1392956A] | 87 | 83 | 71 | 94 | 73 | 7.6 | 60 | 86 | 4.4 | 76 | 100 | 91 | 94 | 70 | 100 | 100 | 72 | 100 | 100 | 100
16 | CCS(=O)(=O)c1ccc(OC)c(Nc2ncc(-c3cccc(OC)c3)o2)c1 [GW580509X] | 98 | 65 | 85 | 100 | 80 | 100 | 81 | 95 | 89 | 83 | 100 | 100 | 100 | 94 | 92 | 100 | 100 | 100 | 100 | 100
17 | C/C(Nc1ccc(S(N)(=O)=O)cc1)=C1/C(=O)Nc2ccccc21 [GW335962X] | 63 | 93 | 82 | 100 | 100 | 95 | 68 | 100 | 74 | 100 | 100 | 100 | 98 | 100 | 92 | 100 | 85 | 100 | 100 | 100
18 | CC1=C(C(=O)Nc2ccc3[nH]ncc3c2)C(c2ccc(Cl)c(Cl)c2)CC(=O)N1 (stereo not shown) [GSK299115A] | 100 | 100 | 97 | 100 | 100 | 65 | 86 | 89 | 77 | 100 | 100 | 100 | 98 | 86 | 96 | 95 | 100 | 100 | 100 | 74
19 | NS(=O)(=O)c1ccc(N/N=C2\C(=O)Nc3ccc(C(=O)NCCc4c[nH]cn4)cc32)cc1 [GW300660X] | 73 | 100 | 100 | 100 | 100 | 99 | 85 | 97 | 95 | 99 | 100 | 100 | 100 | 100 | 89 | 100 | 100 | 100 | 100 | 100
20 | COc1ccc2cc(-c3c(-c4ccncc4)nc(-c4ccc(S(C)(=O)=O)cc4C)n3C)ccc2c1 [SB-633825] | 84 | 78 | 70 | 70 | 63 | 38 | 41 | 93 | 40 | 74 | 91 | 89 | 76 | 90 | 66 | 99 | 63 | 48 | 69 | 64
